By AC50 is commonly meant the concentration giving half of the maximal activity seen.

Records with an inconclusive call do not appear. Active and inactive are the calls of the source. The calls were made as follows: active = hit-call score of the fitted dose curve at least 0.9, where 1 is the maximum; inconclusive = response in the unintended direction; inactive = score below 0.9.

This assay can be described thus: Tanguay_ZF_120hpf_CIRC_legacy: (Legacy) Oregon State University Tanguay Lab 120 Hour Post-fertilization zebrafish Assay for Circulatory Malformation (AID 2283651). The method, then: Tanguay_ZF_120hpf_legacy is a whole embryo, multiplexed endpoint assay using zebrafish larvae exposed for 120 hours post fertilization on a 96-well plate.Tanguay_ZF_120hpf_CIRC_legacy is one of one assay component(s) measured or calculated from the Tanguay_ZF_120hpf_legacy assay. It is designed to make measurements of zebrafish development as detected with brightfield microscopy of developing zebrafish embryos.Data from the assay component Tanguay_ZF_120hpf_CIRC_legacy was analyzed into 1 assay endpoints. This assay endpoint, Tanguay_ZF_120hpf_CIRC_legacy, was analyzed in the positive analysis fitting direction relative to DMSO as the negative control and baseline of activity. Using a type of morphology reporter, gain-of-signal activity can be used to understand changes in developmentals as they relate to the whole embryo. To generalize the intended target to other relatable targets, this assay endpoint is annotated to the zebrafish development intended target family, where the subfamily is angiogenesis.
Zebrafish husbandry: Tropical 5D wild-type adult zebrafish were housed in at an approximate density of 1000 per 100 gallon tank at the Sinnhuber Aquatic Research Laboratory, Oregon State University, Corvallis, OR. Each tank was kept at standard laboratory conditions of 28C on a 14-h light/10-h dark photoperiod in fish water consisting of reverse osmosis water supplemented with a commercially available salt (Instant Ocean). Spawning funnels were placed into the tanks the night prior, and embryos were collected and staged. To increase bioavailability, the chorion was enzymatically removed using pronase (63.6mg/ml, >/= 3.5U/mg, Sigma-Aldrich: P5147) at 4 hours post fertilization (hpf) using a custom automated dechorionator.Chemical exposures: Six hpf dechorionated embryos were placed 1 embryo per well in a 96-well plate prefilled with 90 ul of EM using automated embryo placement systems (AEPS). Ten microliters of each row of dilution plate 2 was added to 2 exposure plates. The final DMSO concentration used was 0.64% (vol/vol). Thirty-two embryos were also exposed to 5uM trimethyltin chloride (positive control). Plates were sealed to prevent evaporation and foil covered to reduce light exposure and kept in a 28C incubator. Embryos were statically exposed until 120 hpf. At 24 hpf, embryos were assessed for photomotor response using a custom photomotor response analysis tool (PRAT) and for developmental toxicity endpoints (MO24: mortality at 24 hpf, DP: developmental progression, SM: spontaneous movement, and NC: notochord distortion). At 120 hpf, locomotor activity was measured using Viewpoint Zebralab and assessed for 18 endpoints. Zebrafish acquisition and analysis program (ZAAP), a custom program designed to inventory, acquire, and manage zebrafish data, was used to collect developmental endpoints as either present or absent (i.e., binary responses were recorded). If mortality occurred for an embryo (at either 24 or 120 hpf), the non-mortality endpoints were not measured.
In the case of `CCCOc1sc(C(=O)N2CCC(c3cc(CN)ccc3F)CC2)c(C)c1Br`, the call was inactive.
For `CCCCOCCO`, the molecule was called inactive.
Same read-out and setting: in the case of `CN1CCN(c2ccccc2/C=C2\SCCN(c3ccc(Cl)c(Cl)c3)C2=O)CC1` it was “inactive”.
Turning to `OC1CCC(C2CCCCC2)CC1` (stereo not given), the molecule was classed as inactive.
With `COC(=O)CCCCC(=O)OC`, the outcome was inactive.
With `NC(=O)N1C(=O)C(C(=O)c2cc(Cl)cs2)c2cc(F)c(Cl)cc21` (stereo not given), the molecule was classed as inactive.
The same measure, in the same setting: in the case of `CC[C@H](C)[C@@H](C(=O)O)n1sc2ccccc2c1=O` it was “inactive”; in that of `CCCCCCCC(=O)O`, “inactive”.
Take `N#C[C@@H]1CC(F)(F)CN1C(=O)CNC1CC2CCC(C1)N2c1ncccn1` (stereo not given in full): the call was inactive.
`CC(C)CCCCCCOC(=O)CCCCC(=O)OCCCCCCC(C)C`: the outcome was inactive.
Consider `CCOC(=O)CC(O)(CC(=O)OCC)C(=O)OCC`, for which the outcome was inactive.
As for `CCCCCCCCCCCCN1CCCC1=O`, the call was inactive.
Same read-out and setting: in the case of `O=[N+]([O-])c1ccc(O)cc1` it was “inactive”; in that of `O=C(OCCOCCOC(=O)c1ccccc1)c1ccccc1`, “inactive”.
Turning to `Cc1cc(CCN2CCN(c3nsc4ccccc34)CC2)cc2c1NC(=O)CC2(C)C`, the AC50 is 5.83 µM (active).
As for `O=c1c(-c2ccc(O)cc2)coc2cc(O)ccc12`, the outcome was inactive.
On the same count and under the same terms, in the case of `CC1=C(/C=C/C(C)=C/C=C/C(C)=C/C(=O)O)C(C)(C)CCC1` it was “inactive”.
`CC(C)(C)c1cccc(C(C)(C)C)c1O`: the outcome was inactive.
With `CCCOC(=O)c1ccc(O)cc1`, the AC50 is 40.1 µM (active).
For the molecule `CC(O)CO` (stereo not given), the molecule was called inactive.
Consider `CCN(CC)CCNc1ccc(CNC=O)c2sc3ccc(OC)cc3c(=O)c12`, for which the result was inactive.
With `C=C(C)C(=O)OCCC(F)(F)C(F)(F)C(F)(F)C(F)(F)C(F)(F)C(F)(F)F`, the call was inactive.
In the case of `CCCCCCCCC(=O)O`, the molecule was classed as inactive.
With `CC(C)(C)CC(C)(C)c1ccc(O)c(-n2nc3ccccc3n2)c1`, the outcome was inactive.
As to `c1ccc2c(c1)ccc1ccccc12`, the molecule was classed as inactive.
As to `CCCCC(CC)COC(=O)CCCCC(=O)OCC(CC)CCCC` (stereo not given), the outcome was inactive.
Consider `CCCCCCC(=O)O`, for which the molecule was called inactive.
Regarding `OCCC(F)(F)C(F)(F)C(F)(F)C(F)(F)C(F)(F)C(F)(F)C(F)(F)C(F)(F)F`, the result was inactive.
`CCc1nn(C2CCCCC2)c2cc(C3(C#N)CCC(C(=O)O)CC3)ccc12` (stereo not given): the molecule was called inactive.
Turning to `OCCC(F)(F)C(F)(F)C(F)(F)C(F)(F)C(F)(F)C(F)(F)F`, the result was inactive.
In the case of `CN(C)C=O`, the molecule was classed as inactive.
On to `CCc1ccc(CCOc2ccc(CC3SC(=O)NC3=O)cc2)nc1` (stereo not given), for which the call was inactive.
Same read-out and setting: in the case of `CC[C@H](c1ccc(O)cc1)[C@@H](CC)c1ccc(O)cc1` it was “inactive”; in that of `C[C@@H]1C[C@H]2[C@@H]3CCC4=CC(=O)C=C[C@]4(C)[C@@]3(F)[C@@H](O)C[C@]2(C)[C@@]1(O)C(=O)COP(=O)(O)O`, “inactive”; in that of `CC(=O)NC1(c2cccc(F)c2)CCN(CC[C@@]2(c3ccc(Cl)c(Cl)c3)CN(c3ccccc3)C(=O)CO2)CC1`, “inactive”.
With `Oc1cccc(O)c1`, the outcome was inactive.
Regarding `CCCCCCCCCCCCc1ccccc1S(=O)(=O)O`, the outcome was inactive.
With `CC(C)(C)c1ccc(O)c(C(C)(C)C)c1`, the outcome was inactive.
Consider `Oc1cc2ccccc2c2ccccc12`, for which the AC50 was 10.2 µM (active).
`CC(C)(C)c1cc(C(C)(C)C)c(O)c(C(C)(C)C)c1`: the call was inactive.

For the origin of these results see PubChem BioAssay (EPA / NIEHS).
